# Values without a mark were called inactive. Records with an inconclusive call do not appear. Where a call stands in place of a potency, no number is given. Active and inactive are the calls of the source. Unless noted, calls follow the shape of the dose curve; as a rule, active = well fitted curve in the direction sought with a large enough effect in the repeat runs; inconclusive = weak or mixed curves; inactive = no such curve, though single readings can be large; an effect the other way counts as inactive or inconclusive.
# Assays:
# [1] = qHTS assay for small molecules that induce genotoxicity in human embryonic kidney cells expressing luciferase-tagged ATAD5 (AID 651632); also: nearly all actives have a fitted effect of over 15% in size
# Summary of the method: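 Reporter cells (HEK293T) express luciferase-tagged ATAD5, a protein that accumulates after DNA damage. Treat 16 hr at 37C/5% CO2, add Amplite, wait 30 min at RT, and read luminescence.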
# [2] = qHTS assay for small molecules that induce genotoxicity in human embryonic kidney cells expressing luciferase-tagged ATAD5 - cell viability (AID 651634; calls by dose curve; also: nearly all actives have a fitted effect of over 25% in size; also: potency is read from the fitted curve at half-maximal effect)
# Summary of the method: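 Seeding of 2,000 HEK293T ATAD5-luciferase cells per well preceded pin-tool compound transfer. Plates sat 15.5 hr at 37C under 5% CO2, then fluorescence was read after 30 min with CellTiter-Fluor.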
# [3] = qHTS assay for small molecule disruptors of the mitochondrial membrane potential - cell viability (AID 720634; calls by dose curve;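 also: human HepG2 liver cancer cells; series mostly up to about 83 µM; nearly all actives have a fitted effect of over 20% in size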)
# Summary of the method: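 Measuring cytotoxicity alongside mitochondrial potential, the screen quantified ATP by luminescence in HepG2 cells after 1 hr compound incubation and a 30 min room-temperature CellTiter-Glo step.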
# [4] = qHTS assay to test for compound auto fluorescence at 590 nm (red) in HepG2 cells (AID 720674)
# Summary of the method: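 Compound auto-fluorescence is scored relative to Rose Bengal sodium, measured at 540/590 nm in live HepG2 cultures after 1 hr compound contact (37 C, 5% CO2).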
# [5] = qHTS assay to test for compound auto fluorescence at 535 nm (green) in HepG2 cells (AID 720675)
# [6] = qHTS assay to test for compound auto fluorescence at 460 nm (blue) in HEK293 cells (AID 720678)
# Summary of the method: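 Blue-channel (Ex/Em 405/460 nm) intensity measured in HEK293 cultures after overnight compound exposure at 37C; signal expressed relative to triamterene. Cells plated 2,000 per well in 10% dialyzed FBS medium and allowed 4-5 hr to attach.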
# [7] = qHTS assay to test for compound auto fluorescence at 590 nm (red) in HEK293 cells (AID 720679)
# Summary of the method: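 Red-channel autofluorescence (Ex/Em 540/590 nm; Rose Bengal sodium reference) was measured after overnight 37C, 5% CO2 exposure of attached HEK293 cells, 2,000 per well in medium with 10% dialyzed FBS.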
# [8] = qHTS assay to test for compound auto fluorescence at 535 nm (green) in HEK293 cells (AID 720680)
# [9] = qHTS assay to test for compound auto fluorescence at 460 nm (blue) in HEK293 cell free culture (AID 720681)
# Summary of the method: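 Test compounds were pinned into cell-free culture medium (DMEM with 10% FBS) and fluorescence was read directly at Ex/Em 405/460 nm. Signals were expressed as fluorescence equivalents of triamterene, with DMSO vehicle as control.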
# [10] = qHTS assay to test for compound auto fluorescence at 535 nm (green) in HEK293 cell free culture (AID 720682)
# Summary of the method: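 Using fluorescein as calibrant, autofluorescence was quantified at 485/535 nm in cell-free DMEM containing 10% FBS after pintool addition of compound or vehicle.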
# [11] = qHTS assay to test for compound auto fluorescence at 590 nm (red) in HEK293 cell free culture (AID 720683)
# Summary of the method: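 Tox21 10K library compounds were pinned into cell-free DMEM with 10% FBS and fluorescence was read at excitation 540 nm. Activity is expressed as Rose Bengal sodium equivalency.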
# [12] = qHTS assay to test for compound auto fluorescence at 590 nm (red) in HepG2 cell free culture (AID 720684)
# Summary of the method: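 Measured in medium alone (MEM containing 10% FBS) following pintool addition of compound; emission at 590 nm with 540 nm excitation, referenced to Rose Bengal sodium.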
# [13] = qHTS assay to test for compound auto fluorescence at 460 nm (blue) in HepG2 cell free culture (AID 720685)
# Summary of the method: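 Compound (23 nL) or DMSO pinned into cell-free MEM with 10% FBS; blue fluorescence read at 405/460 nm excitation/emission, expressed as auto-fluorescence equivalency to triamterene.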
# [14] = qHTS assay to test for compound auto fluorescence at 535 nm (green) in HepG2 cell free culture (AID 720686)
# [15] = qHTS assay to test for compound auto fluorescence at 460 nm (blue) in HepG2 cells (AID 720687)
# Summary of the method: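 Cells (2,000/well in MEM with 10% FBS) attached overnight at 37 C, then were exposed to compound or DMSO for 1 hr at 37 C, 5% CO2. Fluorescence read at Ex/Em 405/460 nm, expressed as triamterene-equivalent signal.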
# [16] = target: Glucocorticoid receptor (Homo sapiens) (UniProt P04150); assay: qHTS assay to identify small molecule agonists of the glucocorticoid receptor (GR) signaling pathway (AID 720691; active = well fitted activation curve with a large enough effect in the signal ratio in the repeat runs, not every such curve was filed as active; the % refers to the signal ratio)
# Chain of Glucocorticoid receptor (Homo sapiens) (P04150 whole entry, looked up): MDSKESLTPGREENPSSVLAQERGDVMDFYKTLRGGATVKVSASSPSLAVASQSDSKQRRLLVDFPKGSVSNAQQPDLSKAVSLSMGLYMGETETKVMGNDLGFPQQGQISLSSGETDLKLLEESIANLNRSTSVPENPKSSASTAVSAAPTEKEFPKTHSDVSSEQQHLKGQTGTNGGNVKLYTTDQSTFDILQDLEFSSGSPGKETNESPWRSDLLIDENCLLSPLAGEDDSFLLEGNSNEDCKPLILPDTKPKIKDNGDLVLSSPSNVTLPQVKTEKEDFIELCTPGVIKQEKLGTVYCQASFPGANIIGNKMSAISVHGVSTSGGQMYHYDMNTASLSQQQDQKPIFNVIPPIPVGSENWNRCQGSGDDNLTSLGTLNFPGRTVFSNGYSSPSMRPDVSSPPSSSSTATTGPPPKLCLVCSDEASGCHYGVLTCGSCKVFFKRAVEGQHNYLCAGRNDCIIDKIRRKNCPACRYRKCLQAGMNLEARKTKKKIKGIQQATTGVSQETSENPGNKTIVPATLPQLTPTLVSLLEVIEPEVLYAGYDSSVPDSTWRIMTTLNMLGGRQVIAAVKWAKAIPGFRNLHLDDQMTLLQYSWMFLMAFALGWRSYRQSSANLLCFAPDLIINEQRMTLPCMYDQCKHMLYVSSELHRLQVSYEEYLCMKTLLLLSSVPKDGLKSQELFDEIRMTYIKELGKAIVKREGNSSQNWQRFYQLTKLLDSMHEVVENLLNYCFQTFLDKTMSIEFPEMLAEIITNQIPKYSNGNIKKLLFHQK
# Summary of the method: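 Reporter read-out: fluorescence intensity following 2 h room-temperature LiveBLAzer B/G FRET substrate loading. Prior step: GR-bla HeLa cells held 4 h, then treated 18 h at 37 C.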
# [17] = qHTS assay for small molecule agonists of the p53 signaling pathway - cell viability (AID 651633; calls by dose curve;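 also: p53RE-bla HCT reporter cells with a stable beta-lactamase p53 reporter; series mostly up to about 83 µM; nearly all actives have a fitted effect of over 30% in size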)
# Summary of the method: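 p53RE-bla cells, seeded at 4,000 per well and rested 5 h at 37 C/5% CO2, received compounds in DMSO for 16 h at 37 C. CellTiter-Glo was then added, and luminescence was read after 30 min at room temperature to gauge cytotoxicity.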
# [18] = target: Glucocorticoid receptor (Homo sapiens) (UniProt P04150); assay: qHTS assay to identify small molecule antagonists of the glucocorticoid receptor (GR) signaling pathway (AID 720692; active = well fitted inhibition curve with a large enough effect in the signal ratio in the repeat runs, not every such curve was filed as active; the % refers to the signal ratio)
# Summary of the method: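 Dexamethasone (5 nM final) stimulated a stably integrated GRE-beta-lactamase reporter in HeLa cells during 18 h co-incubation with compounds; signal was quantified as fluorescence intensity of B/G FRET substrate after 2 h.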
# [19] = qHTS assay for small molecule disruptors of the mitochondrial membrane potential (AID 720635); also: potency is read from the fitted curve at half-maximal effect
# Summary of the method: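 HepG2 cells (2,000/well) attached overnight at 37C, then took compound for 1 hr at 37C, 5% CO2. Mito-MPS dye was added for 30 min; fluorescence was read at 490/535 nm (monomers) and 540/590 nm (aggregates).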
smiles,measurement,setting,value
CCCCCCCCC(CO)CCCCCC (stereo unspecified),Potency,[1],inactive
same,Potency,[2],inactive
same,Potency,[3],inactive
same,outcome,[4],inactive
same,outcome,[5],inactive
same,Potency,[6],inactive
same,outcome,[7],inactive
same,outcome,[8],inactive
same,Potency,[9],inactive
same,outcome,[10],inactive
same,outcome,[11],inactive
same,outcome,[12],inactive
same,Potency,[13],inactive
same,outcome,[14],inactive
same,Potency,[15],inactive
same,Potency,[16],inactive
CCCCOc1ccc(CC(=O)NO)cc1,Potency,[1],inactive
same,Potency,[17],inactive
same,Potency,[2],9.02 µM (active)
same,Potency,[3],inactive
same,"fluorescence, relative to Rose Bengal",[4],0.376% [at 18.6 µM]
same,"fluorescence, % of fluorescein control",[5],0.007% [at 18.6 µM]
same,"fluorescence, % of triamterene",[6],-0.0396% [at 18.6 µM]
same,"fluorescence, % of fluorescent control",[7],0.184% [at 18.6 µM]
same,"fluorescence, % of fluorescein",[8],0.0125% [at 18.6 µM]
same,"fluorescence, % of fluorescent control",[9],-0.0158% [at 18.6 µM]
same,"fluorescence, % of fluorescent control",[11],-0.0389% [at 18.6 µM]
same,"fluorescence, % of Rose Bengal",[12],-0.259% [at 18.6 µM]
same,"fluorescence, % of fluorescent control",[13],0.0098% [at 18.6 µM]
same,"fluorescence, % of fluorescein control",[14],-0.0407% [at 18.6 µM]
same,Potency,[16],inactive
same,Potency,[18],inactive
CCOC(=O)C1=C(C)NC(C)=C(C(=O)OC)C1c1cccc([N+](=O)[O-])c1 (stereo unspecified),Potency,[1],inactive
same,Potency,[17],inactive
same,Potency,[19],26.6 µM (active)
same,outcome,[4],inactive
same,outcome,[5],inactive
same,Potency,[6],inactive
same,outcome,[7],inactive
same,outcome,[8],inactive
same,Potency,[9],inactive
same,outcome,[10],inactive
same,outcome,[11],inactive
same,outcome,[12],inactive
same,Potency,[13],inactive
same,outcome,[14],inactive
same,Potency,[15],inactive
CC(C)NCC(O)c1cc(O)cc(O)c1 (stereo unspecified),Potency,[1],inactive
same,Potency,[2],inactive
same,Potency,[3],inactive
same,Potency,[19],inactive
same,outcome,[4],inactive
same,outcome,[5],inactive
same,Potency,[6],inactive
same,outcome,[7],inactive
same,outcome,[8],inactive
same,Potency,[9],inactive
same,outcome,[10],inactive
same,outcome,[11],inactive
same,outcome,[12],inactive
same,Potency,[13],inactive
same,outcome,[14],inactive
same,Potency,[15],inactive
N[C@H]1C(O)O[C@H](CO)[C@H](O)[C@@H]1O (stereo partly specified),Potency,[1],inactive
same,Potency,[17],inactive
same,Potency,[2],inactive
same,Potency,[3],inactive
same,outcome,[4],inactive
same,Potency,[6],inactive
same,outcome,[7],inactive
same,outcome,[8],inactive
same,Potency,[9],inactive
same,outcome,[10],inactive
same,outcome,[11],inactive
same,outcome,[12],inactive
same,Potency,[13],inactive
same,outcome,[14],inactive
same,Potency,[15],inactive
CCCCCCCC/C=C\CCCCCCCC(N)=O,Potency,[1],inactive
same,Potency,[17],inactive
same,Potency,[2],inactive
same,Potency,[3],inactive
same,outcome,[4],inactive
same,Potency,[6],inactive
same,outcome,[7],inactive
same,Potency,[9],inactive
same,outcome,[10],inactive
same,outcome,[11],inactive
same,outcome,[12],inactive
same,outcome,[14],inactive
same,Potency,[15],inactive
same,Potency,[16],inactive
same,Potency,[18],inactive
CCOC(=O)CC(C)C,Potency,[1],inactive
same,Potency,[17],inactive
same,Potency,[2],inactive
same,Potency,[3],inactive
same,outcome,[4],inactive
same,Potency,[6],inactive
same,outcome,[7],inactive
same,outcome,[8],inactive
same,Potency,[9],inactive
same,outcome,[10],inactive
same,outcome,[11],inactive
same,outcome,[12],inactive
same,Potency,[13],inactive
same,outcome,[14],inactive
same,Potency,[15],inactive
same,Potency,[16],inactive
same,Potency,[18],inactive
OCCC1CCCCN1 (stereo unspecified),Potency,[1],inactive
same,Potency,[17],inactive
same,Potency,[2],inactive
same,Potency,[3],inactive
same,outcome,[4],inactive
same,outcome,[5],inactive
same,Potency,[6],inactive
same,outcome,[7],inactive
same,outcome,[8],inactive
same,Potency,[9],inactive
same,outcome,[10],inactive
same,outcome,[11],inactive
same,outcome,[12],inactive
same,Potency,[13],inactive
same,Potency,[15],inactive
same,Potency,[16],inactive
